Results reported in PubChem BioAssay AID686978 (National Center for Advancing Translational Sciences (NCATS), 2013).
Out of some 420,000 compounds screened, about 64,000 (15%) were called active. Roughly 27% stayed inconclusive and do not appear here. These entries were drawn from the full list. Unmarked numbers belong to inactive results. Calls follow the shape of the dose curve; as a rule, active = well fitted inhibition curve with a large enough effect; inconclusive = small, poorly fitted or top-dose-only effect; inactive = flat fitted curve, though single readings scatter.

Experiment: qHTS for Inhibitors of human tyrosyl-DNA phosphodiesterase 1 (TDP1): qHTS in cells in absence of CPT; also: nearly all actives have a fitted effect of over 55% in size
Conditions: DT40 Tdp1-/- hTDP1 cells, no CPT, ATP luminescence, 48 h; activity change, negative = growth inhibition: at 46.2 µM (top of the series)
Method in brief: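 A cellular qHTS used chicken DT40 cells lacking endogenous Tdp1 but carrying stably transfected human TDP1. Compounds were applied without camptothecin, and cell growth kinetics were judged by ATP-dependent luminescence after ≥48 hr.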
% is scaled to controls: 0 for no effect and ±100 for the full control effect; potency is read from the fitted curve at half-maximal effect.

Point of comparison: Cc1ccsc1C(=O)NCCc1ccco1, “activity change, negative = growth inhibition” value -9.2%. Against it:
- CC1CCN(C(=O)Cn2cc(C(=O)c3ccco3)c3ccccc32)CC1 — higher, -5.83%
- CC(CC(=O)O)CC(=O)NNC(=O)c1cccc(Br)c1 (stereo unspecified) — higher, -3.65%
- COc1ccc(NC(=O)CC2C(=O)OCC3CCCCN32)cc1Cl (stereo unspecified) — lower, -13.6%
- N#CC1(NC(=O)COC(=O)Cc2n[nH]c(=O)c3ccccc23)CCCCC1 — higher, 1.42%
- O=C(Nc1ccccc1C(=O)N1CCOCC1)C1CCC(=O)N1C1CCCC1 (stereo unspecified) — higher, 5.03%
- Cc1nc(C)c(C(=O)Nc2cccc(C)c2C)o1 — lower, -15.9%
- CC1(C)C2CC=C(/C=N/NC(=O)C3CC3)C1C2 (stereo unspecified) — higher, -4.07%
- COC(=O)c1cc(OC)c(OC)cc1NC(=O)C1CCCO1 (stereo unspecified) — lower, -11.9%
- COc1cc(=O)n2c(c1C(=O)N(C)Cc1nonc1C)CCN(C(=O)c1ccc(C)cc1C)CC2 — higher, -1.72%
- O=C(CSc1nnc2ccccn12)c1ccccc1 — lower, -9.28%
- CCN(C(=O)CSc1nnc(-c2ccncc2)o1)c1ccccc1 — higher, -1.26%
- CC(NC(=O)COC(=O)CCC(=O)c1ccc(Cl)cc1)c1ccccc1 (stereo unspecified) — lower, -27%
- O=C(Cc1ccc(Cl)cc1)c1ccccc1 — lower, -15.1%
- COc1ccccc1C(=O)CSc1cccc[n+]1[O-] — higher, -0.265%
- CCN(CC)c1ccc(S(=O)(=O)N2CCOCC2)cc1NC(=O)CSc1cccc[n+]1[O-] — lower, -9.38%
- Cc1ccc(C2=CSC3=NS(=O)(=O)CCN23)cc1C — lower, -17.4%
- CCCCNC(=O)N(O)C1N(/N=C/c2ccccc2O)C(=S)SC1(C)C (stereo unspecified) — lower, -22.5%
- CC(C)C1Nc2c(C(=O)O)cccc2C(Nc2ccccc2C(=O)O)C1(C)C (stereo unspecified) — higher, 3.53%
- Cc1ccc(N/N=C2\COC(C)(C)CC2=O)cc1 — higher, 3.82%
- O=C(NCc1ccccc1Cl)c1csc([C@@H]2O[C@H](CO)[C@@H](O)[C@H]2O)n1 — lower, -14.7%
- C[n+]1ccc(C(=O)NCc2ccccc2)cc1 — higher, 4.77%
- CCCn1nc2cc(C(=O)NCc3ccccc3)ccc2c1OCC — higher, 7.81%
- Cc1ccc2c(c1)C(O)(CC(=O)c1cccnc1)C(=O)N2 (stereo unspecified) — lower, -23.7%
- Cc1ccc(NC(=O)c2ccc(Oc3ncccn3)cc2)cc1 — lower, -14%
- CC(C)c1c(C(=O)N/N=C/c2ccccc2C(=O)O)nnn1-c1nonc1N — higher, -0.811%
- CC(C)(CNC(=O)c1cc(=O)[nH]c2ccccc12)N1CCOCC1 — higher, -4.44%
- O=C(O)c1cccc(N2C(=O)Nc3ccccc3N2O)c1 — higher, 0.678%
- CN1C(=O)c2ccc(NC(=O)c3c(F)c(F)c(F)c(F)c3F)cc2C1=O — lower, -20.5%
- CCCC[C@H]1COCCS(=O)(=O)N1Cc1cccc(Cl)c1 — lower, -19.5%
- O=S1(=O)CC(N2CCSCC2)CN1Cc1cn(Cc2cccc(Cl)c2)nn1 (stereo unspecified) — lower, -18.3%
- O=S(=O)(/C=C/c1ccccc1)N1CCNCC1 — lower, -15.3%
- O=C1Cc2cc(S(=O)(=O)Nc3cccc(F)c3)ccc2N1 — higher, 0.84%
- CC(=O)c1cccc(NC(=O)C2COc3ccccc3O2)c1 (stereo unspecified) — higher, 8.91%
- C/C(=N/NC(=O)C1COc2ccccc2O1)c1ccco1 (stereo unspecified) — lower, -14.3%
- CCOc1cc(C(=O)Nc2c(C)ccc3nsnc23)cc(OCC)c1OCC — lower, -22.1%
- CC1O[C@H](OC2C(COC3OC(CO)C(O)[C@H](O)C3O)OC(OC3CC[C@]4(C)C(CC[C@@]5(C)[C@@H]4C=C[C@]46OC[C@@]7(CCC(C)(C)C[C@H]74)C(O)C[C@@]56C)C3(C)C)C(O)C2O)C(O)C(O)C1O (stereo partly specified) — higher, 7.51%
- O=C(COC(=O)CNS(=O)(=O)c1ccccc1)NC12CC3CC(CC(C3)C1)C2 — lower, -26.4%
- CC(=O)Oc1ccc2c(c1)C(=O)c1ccccc1C2=O — lower, -18.9%
- Cc1cc(Nc2ccc(C(=O)N3CCCCC3)cc2)c2cccc(C)c2n1 — lower, -23.9%
- CCc1c(C)sc(NC(=O)OC)c1C(=O)N1CCOCC1 — lower, -12.6%
- CCCOC(=O)CC1C(=O)NCCN1Cc1ccc(F)cc1 (stereo unspecified) — higher, -3.87%

With O=C(CSc1cccc[n+]1[O-])c1ccc(-c2ccccc2)cc1 the Potency was 0.82 µM (active).
For CCN(C(=O)CSc1cccc[n+]1[O-])c1ccccc1, the Potency was 1.84 µM (active).
In the case of O=C(CSc1cccc[n+]1[O-])c1ccc(Cl)cc1, the Potency is reported as 5.17 µM (active).
In the case of COc1cc(C(=O)NCc2ccncc2)cc(Br)c1OCc1ccccc1, the Potency is reported as 23.1 µM (active).
For O=C(/C=C/c1ccc(F)cc1)Nc1cccc(S(=O)(=O)Nc2cccc(C(F)(F)F)c2)c1, the Potency was 8.2 µM (active).
With COc1ccc(Cn2cc(CN3CCS(=O)(=O)N(Cc4ccc(-c5cccc(Cl)c5)cc4)C(C)C3=O)nn2)cc1 (stereo unspecified) the Potency was 25.9 µM (active).
For CC1C(=O)N(Cc2cn(CC3CCCCC3)nn2)CCS(=O)(=O)N1Cc1ccc(-c2cccc(N(C)C)c2)cc1 (stereo unspecified), the Potency was 7.31 µM (active).
In the case of CC(/C=C/c1ccco1)=N/NC(=O)C1COc2ccccc2O1 (stereo unspecified), the Potency is reported as 16.4 µM (active).
In the case of O=C1C(Cl)=C(Oc2ccccc2)C(=O)c2ccccc21, the Potency is reported as 0.259 µM (active).
